Holding throughout (assay): DAPPL (digital affinity profiling via proximity ligation, sequencing); 10 mM Tris-HCl pH 7.5, 50 mM NaCl, 1 mM DTT, 4% glycerol, room temperature, 30 min; GST-TFs on glutathione beads, 16-mer random dsDNA library, 0.1% formaldehyde crosslink after washing; high values mean tight binding
What all share (settings): protein: recombinant; tags: N-terminal GST; dsDNA, one strand shown

One experiment addresses T1, ERF (Homo sapiens, UniProt P50548 1-548).
T1 sequence: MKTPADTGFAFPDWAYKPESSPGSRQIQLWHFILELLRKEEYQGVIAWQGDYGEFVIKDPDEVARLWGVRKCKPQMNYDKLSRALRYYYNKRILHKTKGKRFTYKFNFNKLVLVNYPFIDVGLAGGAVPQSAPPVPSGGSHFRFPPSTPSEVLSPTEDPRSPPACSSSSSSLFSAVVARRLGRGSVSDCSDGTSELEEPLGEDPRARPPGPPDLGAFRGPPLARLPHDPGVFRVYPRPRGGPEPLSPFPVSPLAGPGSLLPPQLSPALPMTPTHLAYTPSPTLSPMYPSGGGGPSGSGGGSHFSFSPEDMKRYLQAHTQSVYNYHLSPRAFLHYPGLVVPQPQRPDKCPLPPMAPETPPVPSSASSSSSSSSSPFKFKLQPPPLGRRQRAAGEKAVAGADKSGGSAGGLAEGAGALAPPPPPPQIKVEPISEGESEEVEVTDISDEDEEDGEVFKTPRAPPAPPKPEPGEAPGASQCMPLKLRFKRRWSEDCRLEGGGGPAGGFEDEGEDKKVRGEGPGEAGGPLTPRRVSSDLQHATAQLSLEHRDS
The procedure, abridged: (§1)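 Yeast served to express human transcription factors as GST fusions, which were then captured on glutathione beads and labelled with DNA barcodes. Pooled with a tag-only sample, they were incubated with 200 nmole of a 16-mer random double-stranded DNA library for 30 min at room temperature in Tris/NaCl/DTT/glycerol buffer, washed, crosslinked with 0.1% formaldehyde, ligated by proximity, amplified by PCR and sequenced. Dividing each hexamer's read frequency for a factor by its frequency for the tag-only sample gives the binding signal.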

A further experiment deals with T2, ETV3L (Homo sapiens, UniProt Q6ZN32 1-361).
T2 sequence: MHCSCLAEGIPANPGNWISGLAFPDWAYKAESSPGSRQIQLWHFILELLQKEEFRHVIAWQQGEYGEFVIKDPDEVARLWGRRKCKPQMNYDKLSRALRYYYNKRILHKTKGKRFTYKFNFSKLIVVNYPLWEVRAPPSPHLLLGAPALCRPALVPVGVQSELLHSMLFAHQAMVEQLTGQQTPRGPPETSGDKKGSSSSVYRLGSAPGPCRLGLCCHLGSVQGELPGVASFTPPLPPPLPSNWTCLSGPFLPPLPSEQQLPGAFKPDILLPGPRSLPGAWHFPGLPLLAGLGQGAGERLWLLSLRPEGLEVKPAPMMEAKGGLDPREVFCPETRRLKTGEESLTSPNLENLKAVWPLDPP
In short, it runs like this:
as §1

The next experiment concerns the target T3, ETS2 (Homo sapiens, UniProt P15036 1-469).
T3 sequence: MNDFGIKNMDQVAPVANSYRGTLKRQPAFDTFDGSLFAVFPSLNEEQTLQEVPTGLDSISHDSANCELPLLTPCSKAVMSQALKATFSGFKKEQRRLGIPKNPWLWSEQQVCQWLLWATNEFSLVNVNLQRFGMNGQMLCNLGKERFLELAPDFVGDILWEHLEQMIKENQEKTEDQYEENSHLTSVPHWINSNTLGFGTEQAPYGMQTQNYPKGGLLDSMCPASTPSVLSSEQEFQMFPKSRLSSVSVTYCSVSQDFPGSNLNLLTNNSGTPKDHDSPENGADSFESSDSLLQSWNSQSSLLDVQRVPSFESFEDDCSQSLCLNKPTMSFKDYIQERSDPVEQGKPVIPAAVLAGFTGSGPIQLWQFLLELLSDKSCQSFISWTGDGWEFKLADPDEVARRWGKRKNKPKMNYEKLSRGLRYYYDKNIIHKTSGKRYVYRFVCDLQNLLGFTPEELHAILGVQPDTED
In short, it runs like this: as §1

Another experiment concerns the target T4, SPDEF (Homo sapiens, UniProt O95238 1-335).
T4 sequence: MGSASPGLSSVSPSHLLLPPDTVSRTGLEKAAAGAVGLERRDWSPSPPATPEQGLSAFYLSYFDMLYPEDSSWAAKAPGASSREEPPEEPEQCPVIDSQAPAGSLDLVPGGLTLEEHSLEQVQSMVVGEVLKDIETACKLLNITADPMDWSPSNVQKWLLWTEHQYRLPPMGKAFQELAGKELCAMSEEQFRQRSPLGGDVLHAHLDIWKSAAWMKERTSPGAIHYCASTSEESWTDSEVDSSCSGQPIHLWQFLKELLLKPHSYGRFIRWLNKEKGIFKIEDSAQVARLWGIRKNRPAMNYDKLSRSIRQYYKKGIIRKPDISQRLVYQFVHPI
The procedure, abridged: as §1

A further experiment deals with T5, ETV7 (Homo sapiens, UniProt Q9Y603 1-341).
T5 sequence: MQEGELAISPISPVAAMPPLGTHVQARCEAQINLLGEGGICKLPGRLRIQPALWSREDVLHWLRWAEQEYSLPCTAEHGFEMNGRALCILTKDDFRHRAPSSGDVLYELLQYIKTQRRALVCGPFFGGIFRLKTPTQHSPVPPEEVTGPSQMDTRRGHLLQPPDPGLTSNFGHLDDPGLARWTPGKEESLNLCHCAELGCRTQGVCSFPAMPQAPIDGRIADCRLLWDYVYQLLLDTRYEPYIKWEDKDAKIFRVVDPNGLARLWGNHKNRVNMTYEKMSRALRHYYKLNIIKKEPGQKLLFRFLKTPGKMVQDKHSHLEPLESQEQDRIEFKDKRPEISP
In short, it runs like this: as §1

A further experiment has as its target T6, ELF5 (Homo sapiens, UniProt Q9UKW6-2 1-255).
T6 sequence: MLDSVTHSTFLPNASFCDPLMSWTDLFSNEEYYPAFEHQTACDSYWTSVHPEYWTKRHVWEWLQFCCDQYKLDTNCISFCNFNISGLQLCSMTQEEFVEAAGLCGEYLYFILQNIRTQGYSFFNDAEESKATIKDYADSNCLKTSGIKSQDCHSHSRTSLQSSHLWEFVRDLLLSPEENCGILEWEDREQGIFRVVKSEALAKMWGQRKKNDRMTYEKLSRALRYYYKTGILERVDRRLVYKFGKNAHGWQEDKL
In short, it runs like this: as §1

The next experiment has as its target T7, ETV3 (Homo sapiens, UniProt P41162-2 1-143).
T7 sequence: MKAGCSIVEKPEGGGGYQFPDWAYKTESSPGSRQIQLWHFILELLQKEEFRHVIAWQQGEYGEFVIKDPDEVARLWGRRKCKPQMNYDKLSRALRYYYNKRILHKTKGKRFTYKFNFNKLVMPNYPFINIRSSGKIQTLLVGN
In short, it runs like this:
as §1

The next experiment addresses ETV6 (Homo sapiens, UniProt P41212 1-452). The procedure, abridged:
as §1

ETV6, sequence (P41212 whole entry): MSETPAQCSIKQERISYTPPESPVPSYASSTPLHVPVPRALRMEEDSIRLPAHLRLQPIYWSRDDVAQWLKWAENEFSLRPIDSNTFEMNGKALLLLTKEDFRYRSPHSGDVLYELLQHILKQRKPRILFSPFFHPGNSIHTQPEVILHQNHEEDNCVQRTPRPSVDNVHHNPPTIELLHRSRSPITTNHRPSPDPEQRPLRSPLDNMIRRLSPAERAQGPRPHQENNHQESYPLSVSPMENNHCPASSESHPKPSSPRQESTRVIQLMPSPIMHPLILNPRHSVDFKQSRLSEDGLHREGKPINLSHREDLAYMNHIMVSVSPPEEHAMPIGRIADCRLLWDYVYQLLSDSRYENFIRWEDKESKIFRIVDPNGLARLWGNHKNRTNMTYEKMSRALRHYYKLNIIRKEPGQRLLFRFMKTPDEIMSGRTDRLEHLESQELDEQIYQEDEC

As to CTGACC, the binding signal was 1.34 fold enrichment (6-mer frequency, TF over GST control) with ERF; 1.27 fold enrichment (6-mer frequency, TF over GST control) in the experiment with ETV3L; 1.38 fold enrichment (6-mer frequency, TF over GST control) with ETS2; 1.27 fold enrichment (6-mer frequency, TF over GST control) in the experiment with SPDEF; 1.29 fold enrichment (6-mer frequency, TF over GST control) with ETV7; 1.34 fold enrichment (6-mer frequency, TF over GST control) with ELF5. The binding signal was 1.4 fold enrichment (6-mer frequency, TF over GST control) with ETV3 and 1.32 fold enrichment (6-mer frequency, TF over GST control) in the experiment with ETV6.
As to TTATTC, the binding signal was 1.45 fold enrichment (6-mer frequency, TF over GST control) with ERF; 1.47 fold enrichment (6-mer frequency, TF over GST control) with ETV3L; 1.37 fold enrichment (6-mer frequency, TF over GST control) with ETS2; 1.41 fold enrichment (6-mer frequency, TF over GST control) in the experiment with SPDEF; 1.43 fold enrichment (6-mer frequency, TF over GST control) with ETV7; 1.34 fold enrichment (6-mer frequency, TF over GST control) with ELF5. In addition, the binding signal is 1.29 fold enrichment (6-mer frequency, TF over GST control) in the experiment with ETV3 and 1.32 fold enrichment (6-mer frequency, TF over GST control) with ETV6.
Consider ACTGCA, for which the binding signal was 1.13 fold enrichment (6-mer frequency, TF over GST control) with ERF; 1.17 fold enrichment (6-mer frequency, TF over GST control) with ETV3L; 1.12 fold enrichment (6-mer frequency, TF over GST control) in the experiment with ETS2; 1.13 fold enrichment (6-mer frequency, TF over GST control) in the experiment with SPDEF; 1.07 fold enrichment (6-mer frequency, TF over GST control) in the experiment with ETV7; 1.01 fold enrichment (6-mer frequency, TF over GST control) with ELF5. For the same sequence, the binding signal with ETV3 was 1.17 fold enrichment (6-mer frequency, TF over GST control); in the experiment with ETV6, 1.2 fold enrichment (6-mer frequency, TF over GST control).
As to CTCCGC, the binding signal was 1.47 fold enrichment (6-mer frequency, TF over GST control) with ERF; 1.56 fold enrichment (6-mer frequency, TF over GST control) with ETV3L; 1.52 fold enrichment (6-mer frequency, TF over GST control) in the experiment with ETS2; 1.54 fold enrichment (6-mer frequency, TF over GST control) with SPDEF; 1.31 fold enrichment (6-mer frequency, TF over GST control) in the experiment with ETV7; 1.48 fold enrichment (6-mer frequency, TF over GST control) with ELF5. The binding signal with ETV3 is 1.59 fold enrichment (6-mer frequency, TF over GST control); in the experiment with ETV6, 1.44 fold enrichment (6-mer frequency, TF over GST control).
Regarding ACTCCC, the binding signal with ERF is 1.44 fold enrichment (6-mer frequency, TF over GST control); with ETV3L, 1.19 fold enrichment (6-mer frequency, TF over GST control); with ETS2, 1.27 fold enrichment (6-mer frequency, TF over GST control); with SPDEF, 1.32 fold enrichment (6-mer frequency, TF over GST control); in the experiment with ETV7 it was 1.31 fold enrichment (6-mer frequency, TF over GST control); with ELF5 it was 1.38 fold enrichment (6-mer frequency, TF over GST control). Moreover, the binding signal with ETV3 was 1.47 fold enrichment (6-mer frequency, TF over GST control); with ETV6 it was 1.47 fold enrichment (6-mer frequency, TF over GST control).
With ATTACG, the binding signal with ERF is 1.15 fold enrichment (6-mer frequency, TF over GST control); in the experiment with ETV3L, 1.15 fold enrichment (6-mer frequency, TF over GST control); with ETS2, 1.29 fold enrichment (6-mer frequency, TF over GST control); in the experiment with SPDEF, 1.21 fold enrichment (6-mer frequency, TF over GST control); in the experiment with ETV7 it was 1.12 fold enrichment (6-mer frequency, TF over GST control); with ELF5, 1.12 fold enrichment (6-mer frequency, TF over GST control). Moreover, the binding signal was 1.22 fold enrichment (6-mer frequency, TF over GST control) in the experiment with ETV3 and 1.23 fold enrichment (6-mer frequency, TF over GST control) with ETV6.
As for CTTGTC, the binding signal in the experiment with ERF was 1.44 fold enrichment (6-mer frequency, TF over GST control); with ETV3L it was 1.25 fold enrichment (6-mer frequency, TF over GST control); in the experiment with ETS2, 1.24 fold enrichment (6-mer frequency, TF over GST control); with SPDEF it was 1.35 fold enrichment (6-mer frequency, TF over GST control); in the experiment with ETV7, 1.25 fold enrichment (6-mer frequency, TF over GST control); with ELF5, 1.3 fold enrichment (6-mer frequency, TF over GST control). Besides, the binding signal with ETV3 is 1.31 fold enrichment (6-mer frequency, TF over GST control); with ETV6 it was 1.25 fold enrichment (6-mer frequency, TF over GST control).
